Experimental data: ChEMBL document CHEMBL4513216, “Probing the Open Global Health Chemical Diversity Library for Multistage-Active Starting Points for Next-Generation Antimalarials” (ACS Infect Dis, 2020)
The campaign covered roughly 69,000 compounds. About 8,600 (12%) showed an effect of 50% or more. The sample as a whole holds a higher share of strong results than the screen did.

Tested on: Plasmodium berghei
Assay: Screen against P. berghei liver stage (PbLuc), transformed with Luciferase, at 10uM
Type: functional, HepG2
Conditions: tested at 10 uM

In order of falling INHIBITION:
1. CCn1nc(C)c(CCNC(=O)c2cccc(-n3cccn3)c2)c1C  72.5%
2. COc1cccc(CC(=O)N2CCC3(CC2)OCCCC3O)c1OC (stereo unspecified)  69.7%
3. CCN(CC)C(=O)N1CCN(C2=NCC(C)S2)CC1 (stereo unspecified)  65.7%
4. CC(C)CC(=O)N1CC(=O)c2sc(Nc3ccc(F)cc3F)nc2C1  63.4%
5. CN(C)c1ccc(CCCNC(=O)NCC(O)c2cccs2)cc1 (stereo unspecified)  60.4%
6. COc1ccccc1Nc1nc2c(s1)C(=O)CN(C(=O)CC(C)C)C2  59%
7. CC(=O)Nc1ccc2c(c1)C1(CCOCC1)C(=O)N2c1ccsc1  58.7%
8. O=C(c1nc(Cc2c[nH]c3ccccc23)no1)N1CCCCC1  55.4%
9. C[C@@H](CO)NC(=O)c1ccc2nc(NS(C)(=O)=O)sc2c1  54.2%
10. CCOCc1nc2c(c(NC(CC)c3cccnc3)n1)CCNCC2 (stereo unspecified)  53.5%
11. COCC(=O)N1CC(=O)c2sc(Nc3ccc(F)cc3F)nc2C1  53%
12. CC(C)Nc1ccc2c(c1)C1(CCOCC1)C(=O)N2c1ccsc1  52.3%
13. CSCC[C@@H](CO)NC(=O)c1ccc2nc(NS(C)(=O)=O)sc2c1  46.7%
14. COc1cccc(OC)c1CN1CC(O)CN(S(C)(=O)=O)CC1=O (stereo unspecified)  46.4%
15. CNc1nc2c(s1)C(=O)CN(C(=O)[C@@H](N)Cc1cccc(OC)c1)C2  45.6%
16. CCOc1ncccc1NC(=O)NCC(O)c1ccc(OC)cc1 (stereo unspecified)  44.1%
17. CC(CN1CCOC1=O)NC(=O)c1cccc(C#N)c1 (stereo unspecified)  42.1%
18. CCOCc1nc2c(c(NC(CC)c3ccnn3C)n1)CCNCC2 (stereo unspecified)  40.6%
19. CCNC(=O)Cc1n[nH]c(-c2cncc(Br)c2)n1  39.3%
20. CCOCc1nc2c(c(NC(CC)c3ccncc3)n1)CCNCC2 (stereo unspecified)  37.7%
21. Cc1nn(-c2ccccc2)c2c1c(C(F)F)cc(=O)n2CC(=O)O  36.35%
22. CC(C)CC(=O)N1CC(=O)c2sc(NCCc3ccccc3)nc2C1  35.2%
23. CN(C)CCN(C)C1CCN(C(C(=O)O)c2ccc(F)c(Cl)c2)CC1 (stereo unspecified)  34.9%
24. CN(C)CCO[C@H]1CN(Cc2ccc3c(c2)OCO3)[C@@H]2COC[C@H]12  33%
25. CC(C)Cc1nc(-c2ccnc(N3CCNCC3)n2)no1  31.2%
26. NC(=O)CN1CCC(c2cc(C(F)(F)F)n3ccnc3n2)CC1  30.8%
27. CN1CC(c2cc(O)nc(NCc3ccccc3Cl)n2)CC1=O (stereo unspecified)  30.4%
28. CC/C=C(/C)C(=O)N1CCN(C2=NCC(C)S2)CC1 (stereo unspecified)  30.3%
29. CC(=O)N1[C@H](CN(C)C)C[C@@H]2CN(C(=O)c3cccc(F)c3)CC[C@@H]21  29.9%
30. O=C(c1nc(Cc2c[nH]c3ccccc23)no1)N1CCOCC1  29.9%
31. CC1CCC2(CC1)Nc1ccccc1CO2 (stereo unspecified)  29.7%
32. O=C(c1nc(Cc2c[nH]c3ccccc23)no1)N1CCCC1  25.2%
33. CC(C)n1c(C2CCCN(Cc3ccnn3C)C2)nc2ccccc21 (stereo unspecified)  23.9%
34. CCn1nc(C)c(CCNC(=O)c2cccc(NCC(=O)O)c2)c1C  22.3%
35. COc1cccc(C(C(=O)O)N2CCC(Cn3cccn3)CC2)c1OC (stereo unspecified)  19.8%
36. COC(=O)c1ccoc1CN(C)CC(=O)NC1CCS(=O)(=O)C1 (stereo unspecified)  17.9%
37. Cc1nc(C2CCCN(C(=O)c3cccc4c3OCCO4)C2)no1 (stereo unspecified)  15.3%
38. O=C(Cc1ccccc1C(F)(F)F)N1CCC2(CC1)OCCCC2O (stereo unspecified)  13.2%
39. CC(C)c1nn(C)c(N(C)C)c1CNC1CCN(C2CC2)CC1  12.8%
40. CC(C)NC(=O)[C@@H]1CN(C)C[C@]12COc1ccc(F)cc1C2=O  12.515%
41. Cc1cc(C)n(Cc2cc(C(=O)N3CCCC3c3nccs3)n[nH]2)n1 (stereo unspecified)  10.7%
42. CCC(C)Nc1ccc2c(c1)C1(CCOCC1)C(=O)N2c1ccccc1 (stereo unspecified)  10.5%
43. CC(C)CC(=O)N1CC(=O)c2sc(NC3CCCCC3)nc2C1  10%
44. CN(C)c1ccc(CCCNC(=O)NCC(O)c2ccsc2)cc1 (stereo unspecified)  8.92%
45. NC(=O)CN1CCCC(Cc2ccc(N)nn2)C1 (stereo unspecified)  8.72%
46. Cc1cnn(CCNCC(=O)NC(C)c2ccc3c(c2)OCCO3)c1 (stereo unspecified)  8.64%
47. CN(C)c1ccc(C(O)CNC(=O)NCCCc2ccccc2)cc1 (stereo unspecified)  5.91%
48. O=C(CCc1ccc(Cl)s1)NCc1nnc2n1CCCCC2  5.9%
49. COCC(=O)N1CCC2(CC1)CNc1ccc(F)cc12  5.63%
50. Cc1cc(C(=O)N2CCC3(CC2)C(=O)N(C)CCN3CC2CC2)c(C)o1  4.98%
51. CC(CO)NC(=O)c1ccc2[nH]/c(=N\S(C)(=O)=O)sc2c1 (stereo unspecified)  4.93%
52. CCCOc1cc(CNC(=O)Nc2ccccn2)ccn1  3.87%
53. Cn1cc(C(=O)N2CC[C@@H]3[C@@H]2CCN3c2ncc(F)cn2)cn1  2.4%
54. COc1cccc(CNc2c(O)c(=O)c2=O)c1  0.207%
55. Cc1noc(C2CCC3(CCN(C(=O)c4ccn(C)n4)CC3)O2)n1 (stereo unspecified)  -0.371%
56. CCOC(=O)C1(NC(=O)CCNc2cc(C)ccc2OC)CCCCC1  -7.77%
57. COc1ccccc1CC(=O)N1CC[C@H](O)[C@]2(CCCO2)C1  -12.2%
58. CC1CCN(C(=O)Cn2nc(Br)nc2Br)CC1  -12.7%
59. CC(CNC(=O)c1cccc(-n2cccn2)c1)Cn1ccnc1 (stereo unspecified)  -13.6%
60. O=C1[C@@H]2C[C@H](O)CCN2C(=O)CN1CCSc1ccccn1  -19.41%
61. Cc1csc(N2CCN(CC(=O)NCc3ccccn3)CC2C)n1 (stereo unspecified)  -19.605%
62. CCN1C(=O)C2(CCOCC2)c2cc(NC(=O)COC)ccc21  -19.8%
63. O=C(NCC(F)(F)F)c1ccc(-n2cccn2)nn1  -27.8%
64. CCN1C(=O)C2(CCOCC2)c2cc(NC(=O)c3cnccn3)ccc21  -28.8%
65. CCN1C(=O)C2(CCOCC2)c2cc(NC(=O)c3csnn3)ccc21  -35.2%
66. CCC(C)(C)C(=O)N1CCN(C2=NCC(C)S2)CC1 (stereo unspecified)  -87.7%
